From PubChem BioAssay AID2314 (National Center for Advancing Translational Sciences (NCATS), 2010)
Values joined by “and” are separate entries in the source; they are usually repeats but may differ in a detail not shown here. Identical values can stand only once. Out of some 300,000 compounds screened, about 37,000 (12%) were called active. No stated cut-off is given here; in the data, active means max response mostly above about 13% (no sharp cut-off); inactive means mostly below about 14%. For the sample, actives were picked, then their nearest neighbours and some compounds at random.

Assay: Cycloheximide Counterscreen for Small Molecule Inhibitors of Shiga Toxin; further: read at 38.3 µM for the half of the compounds with a filed dose; 0% is about no effect
Settings: cell reporter, cycloheximide protein synthesis inhibition counterscreen; hits give high values

SMILES | max response
COc1ccc(C(=O)COC(=O)c2ccc3ccccc3n2)cc1 | 20.4% (active)
CCN(CC(=O)NCCCN1CCOCC1)S(=O)(=O)c1cc(Cl)ccc1Cl | 5.99% (inactive)
O=C(Cn1cnc2ccccc21)Nc1ccccc1-c1ccccc1 | -3.38% (inactive)
CCN(CC)c1ccc(/C=N/Nc2nc(C)cc(=O)[nH]2)cc1 | 1.51% (inactive)
Cc1cc(C)nc(SC2CCCCC2NS(=O)(=O)c2ccc(Cl)cc2)n1 (configuration not stated) | -1.57% (inactive)
COc1cc(CN2CCN(Cc3ccc(C)cc3)CC2)c([N+](=O)[O-])cc1OC | -2.69% (inactive)
O=C(NC(=S)N1CCc2ccccc21)c1ccco1 | 8.62% (inactive)
CCCCCn1c(=O)[nH]c2cc(C(=O)NCCCN3CCCCC3C)ccc2c1=O (configuration not stated) | -2.4% (inactive)
CCN1/C(=C/c2ccc3ccc(C)cc3[n+]2CC)Sc2ccccc21 | 11.9% (active)
CCCCn1c(N)c(N(CCC(C)C)C(=O)c2ccc([N+](=O)[O-])o2)c(=O)[nH]c1=O | -1.97% (inactive)
CC(C)(C)NC(=O)C(c1ccc(Cl)cc1)N(CCO)C(=O)c1snc(C(N)=O)c1N (configuration not stated) | -3.49% (inactive)
CCN(CC(=O)N1CCCC1)S(=O)(=O)c1ccc(F)cc1 | -0.599% (inactive)
Cc1ccc(-c2nnc(CN3CCN(C)CC3)o2)cc1 | 11.1% (inactive)
CCCC(=O)N=c1sc2cccc(F)c2n1C | -3.69% (inactive)
COc1ccc(Cc2nnc(NC(=O)c3cc(OC)c(OC)c(OC)c3)s2)cc1OC | -3.75% (inactive)
CSCc1ccc(C(=O)Nc2cc(C)cc(C)c2)cc1 | 41.7% (active)
O=[N+]([O-])c1cc(C(F)(F)F)ccc1NCCc1ccncc1 | 9.83% (inactive)
COCCCNC(=S)N(CCN(C)C)Cc1cc2cc3c(cc2[nH]c1=O)OCCO3 | 6.79% (inactive)
CCC1CCCCN1C(=O)Nc1cccc(NC(=O)N2CCCCC2CC)c1 (configuration not stated) | 4.95% (inactive)
CCOc1ccc(Br)cc1S(=O)(=O)Nc1ccc(C(=O)OC(C)C(=O)N(C)c2ccccc2)cc1 (configuration not stated) | 0.522% (inactive)
CC1CCCCC1NC(=O)CSc1nnc(-c2ccncc2)n1CCCN(C)C (configuration not stated) | -2.68% (inactive)
COc1cc(C(=O)NC(=S)NCc2ccco2)cc(OC)c1OC | 2.82% (inactive)
CCCCN(CCCC)CCNC(=O)CN1C(=O)COc2ccc(S(=O)(=O)N3CCOCC3)cc21 | -2.14% (inactive)

SMILES | max response
O=C(c1ccc(S(=O)(=O)N2CCOCC2)cc1)N1CCN(c2ccccc2)CC1 | -2.23% (inactive)
Cc1ccccc1CN1CCNC(=O)C1CC(=O)NCCC1=CCCCC1 (configuration not stated) | -4.14% (inactive)
O=S(=O)(Oc1ccccc1C(=S)N1CCOCC1)c1ccc(Cl)cc1 | -1.08% (inactive)
CC1CCN(C(=O)CCNC(=O)c2ccccc2)CC1 | 31.5% (active)
COc1ccc(Cc2nnc(N/N=C/c3ccccc3O)[nH]c2=O)cc1OC | -1.41% (inactive)
COc1ccc(NC(=S)N2CCC(NC(=O)c3cccc(F)c3)CC2)cc1 | -5.6% (inactive)
COC(=O)CSc1nc2c(c(C3CC=CCC3)c1C#N)CCC2 (configuration not stated) | -1.01% (inactive)
CCc1nn(CCCC(=O)Nc2ccc(C)cc2C)c(=O)c2cc3occc3n12 | 0.647% (inactive)
CC(=O)N(Cc1cc(=O)[nH]c2ccccc12)c1ccc(C)cc1C | -0.991% (inactive)
Clc1nc(NC2CCCC2)nc(N2CCOCC2)n1 | -1.13% (inactive)
N#C/C=C1\Sc2ccccc2C(=O)N1CC(=O)N1CCN(S(=O)(=O)c2ccccc2)CC1 | 27.7% (active)
Cc1cnc(C(=O)Oc2cccc(Cl)c2Cl)cn1 | -2.93% (inactive)
CC(C)c1nc(SCC(=O)Nc2cccc(C(=O)O)c2)c2c3c(sc2n1)CCCC3 | 2.36% (inactive)
Cc1cc(NC(=O)COC(=O)COc2ccc(Cl)cc2C)c([N+](=O)[O-])cc1C | -1.12% (inactive)
Cc1c(OC(C)C(=O)NCC2CCC(C(=O)O)CC2)ccc2c1oc(=O)c1ccccc12 (configuration not stated) | -1.17% (inactive)
CCOC(=O)N1CCN(C(=O)C2CCN(S(=O)(=O)c3cc(Cl)ccc3OCC)CC2)CC1 | 11.3% (inactive)
Cc1cc(NC(=O)CCC(=O)N(CC(=O)NCC2CCCO2)c2ccccc2)no1 (configuration not stated) | -1.66% (inactive)
CCN(C(=O)c1ccc(Br)cc1)c1ccccc1 | -3.18% (inactive)
S=c1[nH]nc(-c2cccs2)n1/N=C/c1cccs1 | 8.89% (inactive)
Cc1nc(-c2nnc(SCC(=O)Nc3cc(C(F)(F)F)cc(C(F)(F)F)c3)n2C)cs1 | -0.852% (inactive)
O=C1OC2(CCCCC2)CC2=C1C1O[C@](c3ccsc3)(Cc3ccccc31)O2 | -3.19% (inactive)
COc1cccc(-c2nc(CS(=O)(=O)CC(=O)NCCc3ccc(OC)c(OC)c3)c(C)o2)c1 | 16% (inactive)
Cc1ccc(C(=O)N(CN2CCCC2=O)c2ccc(F)cc2)cc1 | 11.4% (active)

SMILES | max response
FC(F)(F)c1nnc2c3ccccc3c(Cl)nn12 | -3.49% (inactive)
CC(NC(=O)COc1cccnc1[N+](=O)[O-])c1ccc(Cl)cc1Cl (configuration not stated) | -5.73% (inactive)
CCOc1ccccc1-c1nc(CN2CCC(C(=O)N3CCOCC3)CC2)c(C)o1 | 5.66% (inactive)
O=C(COc1cccc(Cl)c1)NCc1ccccc1 | 7.99% (inactive)
COc1ccccc1Nc1cc(C(=O)NCCCN(C)C2CCCCC2)c2ccccc2n1 | -15.5% (inactive)
CC(=O)Nc1ccc(NC(=O)COc2ccc(-c3ccccc3)cc2)cc1 | 1.23% (inactive)
O=C(Nc1ccccc1C(=O)N1CCOCC1)c1ccc(CSc2ccccc2)cc1 | -0.894% (inactive)
O=C(COC(=O)/C=C/c1cccs1)NC1CCCCC1 | -0.796% (inactive)
CC(C)N1CCC(=NNc2ccc([N+](=O)[O-])cc2S(=O)(=O)N2CCOCC2)CC1 | -2.55% (inactive)
O=C(NCCC1=CCCCC1)c1ccc(Cl)c([N+](=O)[O-])c1 | 39.2% (active)
Cc1ccc(S(=O)(=O)c2nc(NCCCn3ccnc3)sc2Cl)cc1 | -2.37% (inactive)
Cc1cc(S(=O)(=O)c2cc3ccc(O)c(C)c3oc2=O)ccc1F | -4.92% (inactive)
CC(C)C(=O)Nc1c(O)c2ccccc2[nH]c1=O | -0.723% (inactive)
Cc1cccc(C(=O)OC(C)CN2CCN(C)CC2)c1 (configuration not stated) | 41.3% (active)
COc1ccc(SCCN2CCN(CC(C)C)CCC2=O)cc1 | 4.3% (inactive) and 7.92% (inactive)
Cc1cc(F)ccc1S(=O)(=O)N1CCCOC1CNC(=O)C(=O)NCCC1=CCCCC1 (configuration not stated) | -4.9% (inactive)
O=C(NCc1cccs1)c1ccc2c(c1)ncn2C1CCCC1 | 31.8% (active)
Cc1onc(-c2ccccc2Cl)c1C(=O)OCC(=O)c1ccccc1 | 38.6% (active)
Cc1cc(-c2n[nH]c(=S)n2/N=C/C(Br)=C/c2ccccc2)n[nH]1 | 95.8% (active)
Cc1ccsc1C(=O)N/N=C/c1ccc([N+](=O)[O-])cc1 | 55% (active)
COc1ccc(C(=O)Nc2ccc3c(c2)OCO3)cc1OC | 57.2% (active)
CC1CCN(S(=O)(=O)c2ccc3[nH]c(=O)ccc3c2)CC1 | 0.735% (inactive)
Cc1nnc2sc(-c3ccco3)nn12 | -2.36% (inactive)

SMILES | max response
CC(=O)Nc1cccc(-c2csc(Nc3cccc(C)n3)n2)c1 | 50.7% (active)
CC(Sc1nc(-c2ccccc2)cc(C(F)(F)F)n1)C(=O)Nc1ccc2c(c1)OCO2 (configuration not stated) | -1.84% (inactive)
O=C(NCCCn1ccnc1)c1cc(Br)c(Br)s1 | -0.73% (inactive)
O=C(C1CCN(S(=O)(=O)c2ccc(Br)s2)CC1)N1CCN(C2CCCCC2)CC1 | 3.94% (inactive)
O=C(Nc1ncc([N+](=O)[O-])s1)C1COc2ccccc2O1 (configuration not stated) | 49.4% (active)
CCCCCN1CC(O)=C(c2nc(-c3ccc(Cl)cc3)cs2)C1=N | -0.837% (inactive)
O=C(Nc1ccc2c(c1)OCCO2)c1cnccn1 | 33% (inactive)
COc1cc(C2C(N3C(=O)c4ccccc4C3=O)C(=O)N2c2ccc(C)c(C)c2)cc(OC)c1OC (configuration not stated) | -1.4% (inactive)
CCSc1nsc(NC(=O)Nc2ccccc2OC)n1 | 29.3% (active)
CCCn1nc(NC(=O)C(C)C)c2cc3cc(OC)ccc3nc21 | 17% (inactive)
CCOC(=O)C(Cc1ccc(N)cc1)N1C(=O)c2ccccc2C1=O (configuration not stated) | 15% (inactive)
Cc1ccc(-c2ccc(=O)n(Cc3ccc(F)cc3Cl)n2)cc1 | 7.94% (inactive)
CCOC(=O)c1cc2c(=O)[nH]c(C(Cl)(Cl)Cl)nc2o1 | 7.51% (inactive)
CCOc1ccccc1NC(=O)CCc1nnc2ccc(NCc3ccco3)nn12 | 2.03% (inactive)
O=C(Nc1ccc(Cl)cc1)/C(=C1\CCCN1)[N+](=O)[O-] | 5.78% (inactive)
C=CCN(CC=C)S(=O)(=O)c1ccc(C(=O)Nc2nc3c(s2)CCc2ccccc2-3)cc1 | -6.15% (inactive)
Cc1ccc(NS(=O)(=O)c2c(C)[nH]c(=O)[nH]c2=O)cc1C | -1.76% (inactive)
COCc1cc(C)nc2sc(C(=O)NC3CCCCC3)c(N)c12 | 11.4% (inactive)
COc1ccc(/C=C2/C(=O)N(c3ccccc3)N=C2C)c(OC)c1 | -1.9% (inactive)
COc1ccc(CC(=O)Nc2ccc(-c3nnc(-c4ccccc4)o3)cc2)cc1 | 10.6% (active)
O=C(N/N=C/c1cccc(OC(=O)c2ccc([N+](=O)[O-])cc2)c1)c1cccnc1 | -7.61% (inactive)
CCCC(C(=O)NCc1ccco1)N(C(=O)CNS(=O)(=O)c1ccccc1)C1CCCC1 (configuration not stated) | 2.82% (inactive)
CC1(C)CC(=O)c2c(n(S(=O)(=O)c3ccccc3)c3ccc(NS(=O)(=O)c4ccccc4)cc23)C1 | -1.24% (inactive)
